For 40 compounds, outcome results are on record in PubChem BioAssay (EPA / NIEHS).

Activity calls are given as the source filed them. How the source made its calls: active means hit-call score of the fitted dose curve at least 0.9, where 1 is the maximum; inactive means score below 0.9.

Hepatocyte nuclear factor 3-beta (Homo sapiens), sequence (Q9Y261 whole entry, looked up): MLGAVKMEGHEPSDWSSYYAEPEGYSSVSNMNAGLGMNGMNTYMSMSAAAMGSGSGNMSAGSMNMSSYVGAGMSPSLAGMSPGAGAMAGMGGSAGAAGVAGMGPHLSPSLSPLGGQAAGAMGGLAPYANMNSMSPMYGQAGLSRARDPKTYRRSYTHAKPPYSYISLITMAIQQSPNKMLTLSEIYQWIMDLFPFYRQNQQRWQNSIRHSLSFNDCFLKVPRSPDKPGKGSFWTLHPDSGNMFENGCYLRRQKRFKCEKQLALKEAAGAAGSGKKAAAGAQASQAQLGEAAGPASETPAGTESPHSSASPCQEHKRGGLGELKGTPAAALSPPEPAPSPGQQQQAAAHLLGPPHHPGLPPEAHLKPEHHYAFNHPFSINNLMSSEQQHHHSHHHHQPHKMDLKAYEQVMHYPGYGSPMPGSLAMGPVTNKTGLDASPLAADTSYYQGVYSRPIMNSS

This assay has as its target Hepatocyte nuclear factor 3-beta (Homo sapiens) (UniProt Q9Y261). Put plainly: ATG_FoxA2_CIS: Attagene CIS-FACTORIAL HepG2 Assay for human Forkhead box A2 (FOXA2) (AID 2282942). The following applies: HepG2 cis-reporter transcription factor activity, 24 h; actives raise or lower the signal. Here is the method: ATG_CIS is a cell-based, multiplexed-readout assay that uses HepG2, a human liver cell line, with measurements taken at 24 hours after chemical dosing in a 24-well plate.ATG_FoxA2_CIS is one of 52 assay component(s) measured or calculated from the ATG_CIS assay. It is designed to make measurements of mRNA induction, a form of inducible reporter, as detected with fluorescence intensity signals by Reverse transcription polymerase chain reaction (RT-PCR) and Capillary electrophoresis technology.Data from the assay component ATG_FoxA2_CIS was analyzed into 1 assay endpoint. This assay endpoint, ATG_FoxA2_CIS, was analyzed with bidirectional fitting relative to DMSO as the negative control and baseline of activity. Using a type of inducible reporter, measures of mRNA for gain or loss-of-signal activity can be used to understand the reporter gene at the transcription factor-level as they relate to the gene FOXA2. Furthermore, this assay endpoint can be referred to as a primary readout, because this assay has produced multiple assay endpoints where this one serves a reporter gene function. To generalize the intended target to other relatable targets, this assay endpoint is annotated to the dna binding intended target family, where the subfamily is forkhead box protein.
Human liver HepG2 cells are transiently transfected with multiple reporter transcription units (MRTUs) in 6-well plates using FuGene 6 reagent (Roche; 3 ml FuGene/1 mg DNA). The MRTU constructs are regulated by a cis-regulating element (promoter). […] A major difference between the CIS and TRANS system is that in CIS activities of endogenous TFs are measured, whereas the TRANS assay evaluates changes in activities of exogenous, chimeric NR-Gal4 proteins. […] At the end of 24 hour incubation, total RNA was isolated using TriZol reagent (Invitrogen). The isolated RNA is then reverse-transcribed using oligo(dT) primer and Mo-MLV reverse transcriptase (Invitrogen) with DNAse I (Ambion) treatment for 30 min. The one-tenth of the produced cDNA was amplified by PCR using Taq DNA polymerase (Invitrogen) and two reporter sequence-specific primers. The PCR products were fluorescently labeled by primer extension with 6-arboxyfluorescein (6-FAM) 5'-labeled reporter sequence-specific primer (2 min at 95 C, 20 s at 68 C and 10 min at 72 C) and these products were digested with 5U of HpaI (New England Biolabs) for 2h at 37 C. The fragments were purified using Qiaquick PCR columns (Qiagen), analyzed on an ABI 3130xL genetic analyzer (Applied Biosystems) with peak positions identified by using a set of X-rhodamine (ROX)-labeled MapMarker1000 molecular weight standards (BioVentures). The raw capillary electrophoresis data was processed using Attagraph software (Attagene).
Take `COc1ccnc(CS(=O)c2nc3cc(OC(F)F)ccc3[nH]2)c1OC` (stereo not given): the outcome was inactive. The result for `Nc1ccc(S(N)(=O)=O)cc1` reads “inactive”; that for `COC(=O)Cc1cccc2ccccc12`, “inactive”; that for `CCCCCCCCCCC(CO)CCCCCCCC` (stereo not given), “inactive”.

On to `CC1(CO)CN(c2ccccc2)NC1=O` (stereo not given), for which the result was inactive.

Consider `CCCCO`, for which the call was inactive. Regarding `C=C(C)[C@@H]1CCC2=CC(=O)C[C@@H](C)[C@]2(C)C1`, the result was inactive. The entry for `CC(C)OP(=O)(CP(=O)(OC(C)C)OC(C)C)OC(C)C` is “inactive”. Take `COc1cc(C)cc(O)c1`: the outcome was inactive. The result for `CCC/C=C/C=O` reads “inactive”; that for `C=CCOc1nc(OCC=C)nc(OCC=C)n1`, “inactive”; that for `CC(C)(C)c1n[nH]c(=S)n(N)c1=O`, “inactive”. The result for `CCC(C(=O)NC(N)=O)c1ccccc1` (stereo not given) reads “inactive”; that for `CC(CCO)CCc1ccccc1` (stereo not given), “inactive”.

For the compound `CCCCc1ccc(N)cc1`, the call was inactive.

Consider `O=S(=O)(O)c1cccc2c(S(=O)(=O)O)cccc12`, for which the outcome was inactive. The entry for `OC1C(O)C(O)C(O)C(O)C1O` (stereo not given) is “inactive”; for `COc1cc2ncnc(Nc3cccc(Cl)c3)c2cc1OC` it is “inactive”. The result for `Cc1ccc(S)cc1` reads “inactive”. The entry for `Cc1cccc(C)c1C` is “inactive”. In the case of `CC(C)Oc1ccccc1O`, the compound was called inactive. The result for `Sc1nc(S)nc(S)n1` reads “inactive”; that for `CCCCCCCCC`, “inactive”. As to `CCn1c2ccccc2c2cc(N)ccc21`, the call was inactive. The result for `CCN(CC)c1ccc2c(-c3ccccc3C(=O)O)c3ccc(=[N+](CC)CC)cc-3oc2c1` reads “inactive”; that for `CCCCCC(CO)CCC` (stereo not given), “inactive”; that for `CC(=O)OCCC(C)CC(C)(C)C` (stereo not given), “inactive”. Turning to `c1ccc(CCCc2ccccn2)cc1`, the compound was called inactive. The entry for `CCCCC[Si](OCC)(OCC)OCC` is “inactive”; for `CCCCCNCCCCC` it is “inactive”; for `O=C(O)CCSCCC(=O)O` it is “inactive”. The entry for `O=CCCc1ccccc1` is “inactive”.

On to `CC(=O)Nc1ccc(C)cc1C`, for which the call was inactive. For `O=C=NC1CCC(CC2CCC(N=C=O)CC2)CC1` (stereo not given), the compound was classed as inactive. The result for `O=[N+]([O-])c1cc(C(F)(F)F)ccc1Cl` reads “inactive”; that for `CCCCCCCCCCCCCC(=O)O`, “inactive”. The result for `BrC1CCC(Br)C(Br)CCC(Br)C(Br)CCC1Br` (stereo not given) reads “inactive”. For `O=C(OCc1ccccc1)C(=O)OCc1ccccc1`, the compound was classed as inactive. The entry for `CCC(C)CCCC(C)(C)O` (stereo not given) is “inactive”.

For `[Ca+2]`, the compound was classed as inactive.
